{"source": "PubChem BioAssay (EPA / NIEHS)", "note": "Records with an inconclusive call do not appear. Calls of active or inactive are those of the source. How the source made its calls: active means hit-call score of the fitted dose curve at least 0.9, where 1 is the maximum; inconclusive means response in the unintended direction; inactive means score below 0.9.", "data": [{"read-out": "HMG-CoA synthase (HMGCS2), HMGCS2 (gene 3158)", "assay": "CLD_HMGCS2_24hr: CellzDirect (CLD) Gene Expression Assay for HMG-CoA synthase (HMGCS2) at 24 hours (AID 2283691)", "method": "CLD_24hr is a cell-based, multiplexed-readout assay that uses hepatocyte, a human liver primary cell, with measurements taken at 24 hours after chemical dosing in a 96-well plate.CLD_HMGCS2_24hr is one of 16 assay component(s) measured or calculated from the CLD_24hr assay. It is designed to make measurements of mRNA induction, a form of inducible reporter, as detected with chemiluminescence signals by Quantitative Nuclease Protection Assay (qNPA) technology.Data from the assay component CLD_HMGCS2_24hr was analyzed at the endpoint, CLD_HMGCS2_24hr, in the positive analysis fitting direction relative to DMSO as the negative control and baseline of activity. Using a type of inducible reporter, gain-of-signal activity can be used to understand changes in the reporter gene as they relate to the gene HMGCS2. Furthermore, this assay endpoint can be referred to as a primary readout. To generalize the intended target to other relatable targets, this assay endpoint is annotated to the lyase intended target family, where subfamily is HMG-CoA synthase.\nHuman hepatocyte cultures were treated daily for two consecutive days with fresh dosing solutions containing appropriate concentrations of the 320 ToxCast chemicals (chemical identities were blinded to CellzDirect and other ToxCast collaborators), vehicle control (0.2% DMSO), and positive control inducers as summarized in Table 1. Due to the large number of treatment groups and chemicals examined, the ToxCast chemicals were divided into two groups (spanning two independent cultures of hepatocytes from separate donor preparations (Hu778: ToxCast plates 1 and 2; Hu776: ToxCast plates 3 and 4). Each preparation of human hepatocyte cultures was treated with respective vehicle control, medium only control, set of six positive controls/reference chemicals for the five hepatic receptor pathways, and a subset of eight of the ToxCast chemicals (indoxacarb, pyrithiobac-sodium, norflurazon, cyhalofop-butyl, methomyl, thiram, acetochlor, and propiconazole). These replicate data, coupled with internal replicates designed within the blinded ToxCast chemical library, provided additional data to evaluate interindividual differences between hepatocyte preparations and their potential impact on chemical profiles.Cell morphology and integrity were evaluated using phase-contrast microscopy as an indicator of hepatocyte cell health (Tyson & Green, 1987). Cultures for each treatment group (i.e., media, vehicle [0.2% DMSO], positive control inducers [multiple concentrations], and the ToxCast chemicals [multiple concentrations]) were observed and cell morphology was assessed relative to vehicle control cultures at each harvest time point (0, 6, 24, or 48 h). […] Images were evaluated at the conclusion of the study to assess changes in cell integrity and account for the effects of chemical exposure on uncharacteristic changes in concentration-dependent gene expression profiles. The results from these determinations of apparent cytotoxicity were annotated (yes/no) alongside the corresponding qNPA data for reference.At the conclusion of each treatment period, hepatocyte cultures (96-well) were washed with 1 volume of HBSS, lysed by addition of 25 ul ArrayPlate lysis buffer (HTG, Tucson, AZ), and 70 ul/well of Denaturation Oil, denatured by incubation at 95C for 10 min, and frozen at approximately -70C until analysis by nuclease protection assay (qNPA) (Roberts et al., 2007). For qNPA analysis, cell lysates were thawed at 50C for approximately 30 min, qNPA probes were added, and samples were incubated at 95C for 10 min to begin the detection process by denaturing the target RNA, dissociating the duplexes and secondary structure hybridization. At the conclusion of the hybridization period, S1 nuclease reagent was added to each sample to digest all nonprotected nucleotides at 50C for 60-90 min. […]", "values": [{"smiles": "CC1(C)C(C(=O)OC(C#N)c2cccc(Oc3ccccc3)c2)C1(C)C", "note": "(stereo unspecified)", "outcome": "inactive"}, {"smiles": "CCCN(CC)CC1COC2(CCC(C(C)(C)C)CC2)O1", "note": "(stereo unspecified)", "AC50": "74.2 nM (active)"}, {"smiles": "CSC(=O)c1c(C(F)F)nc(C(F)(F)F)c(C(=O)SC)c1CC(C)C", "outcome": "inactive"}, {"smiles": "CN=C=S", "outcome": "inactive"}, {"smiles": "CCNC(=O)NC(=O)C(C#N)=NOC", "outcome": "inactive"}, {"smiles": "Cc1nc(N(C)C)nc(OC(=O)N(C)C)c1C", "outcome": "inactive"}, {"smiles": "COP(=O)(OC)O/C(C)=C/C(=O)N(C)C", "outcome": "inactive"}, {"smiles": "CCOC(=O)C(C)OC(=O)c1cc(Oc2ccc(C(F)(F)F)cc2Cl)ccc1[N+](=O)[O-]", "note": "(stereo unspecified)", "AC50": "310 nM (active)"}, {"smiles": "COC(=O)NS(=O)(=O)c1ccc(N)cc1", "outcome": "inactive"}, {"smiles": "N#CN=C1SCCN1Cc1ccc(Cl)nc1", "outcome": "inactive"}, {"smiles": "CCOP(=O)(OCC)Oc1nc(Cl)c(Cl)cc1Cl", "outcome": "inactive"}, {"smiles": "CS(=O)(=O)c1ccc(C(=O)C2C(=O)CCCC2=O)c([N+](=O)[O-])c1", "outcome": "inactive"}, {"smiles": "CCOc1nc(F)cc2nc(S(=O)(=O)Nc3c(Cl)cccc3Cl)nn12", "outcome": "inactive"}, {"smiles": "Nc1c(Cl)c(Cl)nc(C(=O)O)c1Cl", "outcome": "inactive"}, {"smiles": "COCc1cnc(C2=NC(C)(C(C)C)C(=O)N2)c(C(=O)O)c1", "note": "(stereo unspecified)", "outcome": "inactive"}, {"smiles": "CC(C)N1C(=O)c2ccccc2NS1(=O)=O", "outcome": "inactive"}]}]}
